We go through 40 compounds from ChEMBL document CHEMBL1157539, “Thousands of chemical starting points for antimalarial lead identification” (Nature, 2010).

The subject of this assay is Plasmodium falciparum. Briefly: GSK_TCMDC: Inhibition of Plasmodium falciparum 3D7 in whole red blood cells, using parasite LDH activity as an index of growth. Test compounds present at 2uM. Format: functional.
A word on the Inhibition: it is the share of the control response that was lost under treatment. Low readings indicate a response near the control, high ones a response far below the control. For the compound `CCCNCc1ccc(-c2ccc(CN(Cc3cccs3)C(=O)C3CCN(C)CC3)cc2)nc1.O=C(O)C(F)(F)F`, the Inhibition is reported as 99%.

With `CN(c1ccc(NC(=O)Nc2cc(C(F)(F)F)ccc2F)cc1)c1ccnc(NCCN2CCOCC2)n1.O=C(O)C(F)(F)F`, the Inhibition is 97%.

As for `CCCC(CNC(=O)c1cc2c(Cl)cc(Cl)cc2[nH]1)CNc1cc(=O)c2ccccc2[nH]1.O=C(O)C(F)(F)F` (stereo not given), the Inhibition was found to be 100%.

As to `CN(Cc1cccc(F)c1)C1CCCN(c2cc(NC(=O)c3ccccc3)ccn2)C1.O=C(O)C(F)(F)F` (stereo not given), the Inhibition came to 93%.

Take `Oc1ccc(Cl)cc1Nc1nc(C(F)(F)F)nc2ccccc12`: the Inhibition was 86%.

`COc1ccc(-c2nnc(Sc3ccc(C#N)c([N+](=O)[O-])c3)n2CC(C)C)cc1` returned an Inhibition of 97%.

For the compound `CN1CCC(N2CCN(Cc3cccc(-c4cccc(-c5nc6ccccc6[nH]5)c4)c3)CC2)CC1.O=C(O)C(F)(F)F`, the Inhibition came to 100%.

`COc1ccc(NC(=O)/C=C/c2ccc(Cl)c(Cl)c2)cc1N1CCN(C)CC1` registered an Inhibition of 90%.

`CCCCC(CC)NC(=O)[C@H]1CNCCN1C(=O)CCCc1ccccc1.O=C(O)C(F)(F)F` (stereo not given in full) returned an Inhibition of 94%.

Turning to `CC(C)C[C@@H](NC(=O)NC1CCC(CCN2C3CCC2CC(OC(=O)C(CO)c2ccccc2)C3)CC1)C(O)(c1ccccc1)c1ccccc1` (stereo not given in full), the Inhibition was 95%.

Take `O=C(/C=C/c1ccc(Cl)c(Cl)c1)NC1CCC(CN2CCC(Cc3cc4ccccc4[nH]3)CC2)CC1` (stereo not given): the Inhibition is on record as 100%.

`O=C(Nc1ccc(OC2CCN(Cc3ccsc3)C2)c(Cl)c1)c1ccco1.O=C(O)C(F)(F)F` (stereo not given): the Inhibition worked out at 93%.

Regarding `COc1ccc2ncc(F)c(CCN3CC(O)C(CNCc4ccc5oc(=O)ccc5c4)C3)c2n1.Cl` (stereo not given), the Inhibition was determined as 89%.

In turn, `Cc1cccc2nc(-c3ccc(-c4ccc(NC(=O)CN5CCN(C)CC5)cc4)s3)[nH]c12` had an Inhibition of 95%.

As for `O=C1Nc2ccccc2/C1=N/NC(=S)N1CCOCC1`, the Inhibition was 95%.

The compound `CCCC(=O)Nc1ccc(OCCCN(Cc2ccccc2F)c2ccc(C#N)c(C(F)(F)F)c2)cc1` yielded an Inhibition of 89%.

The compound `CCCCn1c(SC(C)C)nc2c(c1=O)C1(CCCCC1)Cc1ccccc1-2` gave an Inhibition of 99%.

Compound `O=C(/C=C/c1ccc(Cl)c(Cl)c1)NCCCCCCN1CCCN(C(=O)Nc2ccc(C(F)(F)F)cc2)CC1` gave an Inhibition of 100%.

On to `CC(Cc1ccc(NC(=O)c2ccc(CNCCc3ccccc3)cc2)cc1)NCCc1cccc(Cl)c1.Cl` (stereo not given), for which the Inhibition turned out to be 100%.

`Cc1cc(C(=O)Nc2ccc(-c3nc4ccccc4[nH]3)cc2)ccc1[N+](=O)[O-]` registered an Inhibition of 100%.

`CCCc1cc(Cc2cnc(N)nc2N)cc(CCC)c1OC.Cl` came in with an Inhibition of 92%.

The compound `Cc1nc2c(s1)c(=O)cc(CCc1cccc(F)c1F)n2CC(=O)N(Cc1ccc(-c2ccc(C(F)(F)F)cc2)cc1)C1CCN(C(C)C)CC1.O=C(O)C(O)C(O)C(=O)O` registered an Inhibition of 100%.

The compound `CCc1cc(I)c2c(c1)C(NCCCNc1cc(=O)c3ccccc3[nH]1)CCN2.CS(=O)(=O)O` (stereo not given) came in with an Inhibition of 89%.

`CC1CN(CCCn2c3ccccc3c3ccc(C(=O)CCCN(C)C)cc32)CC(C)N1.Cl` (stereo not given): the Inhibition was 100%.

As for `CCCN1CCN(c2ccccc2NS(=O)(=O)c2ccc(C(=O)Nc3ccc(Cl)cc3)cc2)CC1.O=C(O)C(F)(F)F`, the Inhibition came out at 84%.

`c1ccc(OCCCCN2CCCCC2)cc1` displayed an Inhibition of 95%.

Consider `CN1CCN(c2nsc3ccc(-c4ccc(OCCN5CCCC5)cc4)cc23)CC1.O=C(O)C(F)(F)F`, for which the Inhibition was 100%.

`O=C(Nc1ccc(Cl)cc1)N1CCN(C2CCCCC2)CC1` had an Inhibition of 93%.

Compound `O=C(NCc1ccccc1)NC(CCCN1CCC(Oc2cccc(Cl)c2)CC1)c1ccc(Cl)c(Cl)c1` (stereo not given) showed an Inhibition of 81%.

`COCCNCc1cccc(-c2ccc3c(Nc4cc(O)c(Cl)cc4F)ccnc3c2)c1` registered an Inhibition of 100%.

As for `Cc1cc(NC(=O)c2cc(S(=O)(=O)N3CCCCC3)ccc2C)no1`, the Inhibition turned out to be 95%.

As to `O=C(Nc1ccncc1)c1cc(C(=O)Nc2ccncc2)cc([N+](=O)[O-])c1`, the Inhibition is 100%.

In turn, `Cn1cnc2c(Nc3ccncc3)nc(-c3ccc4c(c3)OCO4)nc21.O=C(O)C(F)(F)F` showed an Inhibition of 96%.

Take `Cc1cnc(Nc2ccccc2)nc1N[C@@H](CCCN)C(=O)Nc1ccccc1.O=C(O)C(F)(F)F`: the Inhibition is reported as 100%.

Consider `CCC(C)NCCC(c1ccccc1)c1ccccc1O.Cl` (stereo not given), for which the Inhibition was determined as 97%.

For `O=C(Nc1cccc(C2=NCCN2)c1)Nc1cccc(C2=NCCN2)c1` [IMIDOCARB], the Inhibition amounted to 98%.

Take `CCCCCCN1CCC(NCc2cccc(C#N)c2)CC1.O=C(O)C(F)(F)F`: the Inhibition is reported as 97%.

`O=C(O[C@@H]1CN[C@H](C#Cc2cc3c(Nc4ccc5c(cnn5Cc5ccccc5)c4)ncnc3s2)C1)N1CCCC1` had an Inhibition of 99%.

`CCOc1ccc(-c2cc3nc(C4CCNCC4)c(C(=O)Nc4ccc(C)cc4Cl)cn3n2)cc1.Cl` displayed an Inhibition of 95%.

In the case of `CC(C)c1cc2c(cc1O)C(Cc1ccccc1Cl)N(C)CC2.Cl` (stereo not given), the Inhibition came to 97%.
